Assay type in all cases: functional
The target of experiment [1] is Solute carrier family 2, facilitated glucose transporter member 1 (Homo sapiens) (UniProt P11166). Description: ST_JUDE_LEISH: Cytotoxicity at 2uM final concentration against transgenic Leishmania Mexicana promastigotes LmGLUT1 that are glucose transport deficient and complemented with the human glucose transporter GLUT1. Activity is measured by DNA content using SYBR green in vitro.

Experiment [2] addresses Hexose transporter 1 (Plasmodium falciparum) (UniProt O97467). Description: ST_JUDE_LEISH: Cytotoxicity at 2uM final concentration against transgenic Leishmania Mexicana promastigotes LmPfHT that are glucose transport deficient and complemented with the Plasmodium falciparum hexose transporter. Activity is measured by DNA content using SYBR green in vitro.
The target in experiment [3] is Glucose transporter (Leishmania mexicana) (UniProt O61059). Description: ST_JUDE_LEISH: Cytotoxicity at 2uM final concentration against transgenic Leishmania Mexicana promastigotes LmGT2 that are glucose transport deficient and complemented with the L. Mexicana glucose transporter 2. Activity is measured by DNA content using SYBR green in vitro.

Chain of Solute carrier family 2, facilitated glucose transporter member 1 (Homo sapiens) (P11166 whole entry): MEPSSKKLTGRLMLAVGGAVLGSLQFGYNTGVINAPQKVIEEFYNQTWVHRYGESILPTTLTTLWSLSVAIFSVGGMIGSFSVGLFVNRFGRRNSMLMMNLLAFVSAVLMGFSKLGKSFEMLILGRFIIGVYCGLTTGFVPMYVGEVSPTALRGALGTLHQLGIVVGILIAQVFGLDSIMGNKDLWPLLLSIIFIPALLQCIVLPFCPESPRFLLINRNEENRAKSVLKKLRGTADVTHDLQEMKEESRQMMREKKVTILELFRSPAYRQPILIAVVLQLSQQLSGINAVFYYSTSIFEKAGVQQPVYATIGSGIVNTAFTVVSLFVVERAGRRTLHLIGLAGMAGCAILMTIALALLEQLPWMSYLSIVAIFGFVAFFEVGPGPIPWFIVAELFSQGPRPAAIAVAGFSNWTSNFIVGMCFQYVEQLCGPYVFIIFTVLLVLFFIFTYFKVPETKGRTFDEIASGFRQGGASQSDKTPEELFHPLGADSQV

With `Cc1ccccc1C1CCN(C2CCC(NC(=O)/C=C/c3ccc(C(F)(F)F)cc3F)CC2)CC1` (centres undefined), the inhibition (in general, the relative decrease from the control value, in per cent) was 1.85% in experiment [1], 0.43% in experiment [2] and 0.34% in experiment [3].

With `Cc1c(-c2cccc(NC(=O)C(C)(C)Oc3ccc(Cl)cc3)c2)nc2ncccn12`, the figures for the inhibition in experiment [1], in experiment [2] and in experiment [3] were -0.94%, -1.86% and -3.03%, respectively.

On to `CCNc1cc(CC)nc(Nc2ccc(C)cc2)n1`, for which the inhibition in experiment [1] came out at 33.4%; in experiment [2], 28.9%; in experiment [3], 17.9%.

Regarding `OCCc1ccc(Nc2nccc(-c3nnc4ccccn34)n2)cc1`, the values for the inhibition in experiment [1], in experiment [2] and in experiment [3] were 6.85%, 6.22% and 6.32%, respectively.

Take `Oc1ccc(CCNCCCCCCNCCc2ccc(Cl)c3ccccc23)cc1O`: the inhibition in experiment [1] was -0.26%; in experiment [2], -2.07%; in experiment [3], -2.9%.

`Cc1csc(-c2nc(NCCc3c(C)noc3C)ncc2-c2ccsc2)n1`: the inhibition in experiment [1] came out at 8.17%; in experiment [2], 11.5%; in experiment [3], 10.2%.

In the case of `CC(C)Oc1cccc(-c2ccc(C(=O)NCC3CCCN(Cc4cccc(C(F)(F)F)c4)C3)s2)c1` (centres undefined), the inhibition was -1.06% in experiment [1], -1.35% in experiment [2] and -3% in experiment [3].

Take `Cc1c(CCc2cccc(F)c2F)[nH]c2ccccc2c1=O`: the inhibition in experiment [1] was -0.2%; in experiment [2] it was 5.03%; in experiment [3], 0.83%.

Take `CCOc1c(CNCCCNc2cc(O)c3ccccc3n2)cc(Br)cc1OC`: the results for the inhibition in experiment [1], in experiment [2] and in experiment [3] were 7.77%, 4.37% and 6.38%, respectively.

Regarding `Cc1cccc2nc(-c3cccc(-c4ccc(CNCCc5ccncc5)cc4)c3)[nH]c12`, the inhibition in experiment [1] is 0.46%; in experiment [2], -0.37%; in experiment [3], -0.84%.

Regarding `CC(NCCC1CCC(NC(=O)N[C@H](C)C(O)(c2ccccc2)c2ccccc2)CC1)c1cccc2ccccc12` (some centres undefined), the inhibition in experiment [1] was found to be 16.8%; in experiment [2], 16.2%; in experiment [3] it was 13.4%.

Take `CC(C)(Cc1ccc(Cl)cc1)NCCCCCCNCCc1ccc(O)c(O)c1`: the inhibition in experiment [1] is -0.5%; in experiment [2], -2.96%; in experiment [3], -1.18%.

As for `O=C(NCCCCN1CCC(c2ccc3c(c2OCCCO)CCCC3)CC1)c1ccc(-c2ccc(C(F)(F)F)cc2)c(CO)c1`, the inhibition in experiment [1] is -0.96%; in experiment [2] it was -0.59%; in experiment [3], -0.61%.

For the origin of these results see ChEMBL document CHEMBL3433997, “St. Jude Leishmania screening dataset” (2016).
